A short description of test [1]: qHTS for Inhibitors of Plasmodium falciparum (7G8) proliferation (AID 504316). Further: nearly all actives have a fitted effect of over 65% in size. Further: potency means the concentration at half of the fitted maximal effect.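 On activity change, negative = inhibition: series mostly up to about 6.7 µM; 0% = DMSO vehicle and -100% = 0.29 µM artemisinin full kill.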 The essentials: (§1)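 Erythrocytes infected with P. falciparum line (0.3% parasitemia, 2.5% hematocrit final) incubated with compounds 72 h at 37 °C, 5% CO2; SYBR Green lysis buffer added, fluorescence read next day. Normalized to 0.29 uM artemisinin and DMSO.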
(In general: In qHTS, concentration-response curves come from the screen itself.)

Test [2] in a line: qHTS for Inhibitors of Plasmodium falciparum (CP250) proliferation (AID 504320). Further: potency means the concentration at half of the fitted maximal effect.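 On activity change, negative = inhibition: plate controls were DMSO vehicle for no effect and 0.29 µM artemisinin control for full effect.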 The essentials:
as §1

Test [3] deals with Atrial natriuretic peptide receptor 1 (Homo sapiens) (UniProt P16066). Kind of test: Natriuretic polypeptide receptor (hNpr1) antagonism - Pilot CMLD screen (AID 1347052; calls by dose curve;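 further: cGMP level read as GloSensor luciferase luminescence after agonist stimulation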; further: potency means the concentration at half of the fitted maximal effect;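 on activity change, negative = inhibition: HEK293 cells with hNpr1 stimulated by hNppA peptide at 0.1 nM; series mostly up to about 9.2 µM; on the % scale 0 is the no-effect control and ±100 the full control effect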).
Test [4] in a line: qHTS for Inhibitors of Plasmodium falciparum (HB3) proliferation (AID 504318).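 Further: 0% = DMSO vehicle and -100% = artemisinin control; nearly all actives have a fitted effect of over 60% in size.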 The gist of the method: as §1
Test [5] addresses Cytochrome P450 2C9 (Homo sapiens) (UniProt P11712). The test can be described thus: qHTS Assay for Inhibitors and Substrates of Cytochrome P450 2C9 (AID 883). Further: on the % scale 0 is the no-effect control and ±100 the full control effect; nearly all actives have a fitted effect of over 60% in size. The gist of the method:
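Signal: luciferase luminescence reporting luciferin produced by CYP2C9. Conditions: 10nM enzyme, Luciferin-H 100uM at KM, 25mM KPO4, 37C, 60 min NADPH-driven reaction. Reference: 57uM sulphaphenazole as 100% inhibition.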

The target of test [6] is Cytochrome P450 3A4 (Homo sapiens) (UniProt P08684). Kind of test: qHTS Assay for Activators of Cytochrome P450 3A4 (AID 885). Further: nearly all actives have a fitted effect of over 65% in size. The essentials:
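20nM CYP3A4 + 25uM Luciferin-PPXE (=KM), 200mM KPO4; cpd 10 min RT; NADPH regen, 60 min RT; stop w/ detection buffer, 20 min; luminescence. Normalized to 57 uM ketoconazole.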

Test [7] has as its target Cytochrome P450 2D6 (Homo sapiens) (UniProt P10635). The test can be described thus: qHTS Assay for Inhibitors and Substrates of Cytochrome P450 2D6 (AID 891).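 Further: luciferin methyl ether substrate demethylated by CYP2D6 with NADPH regeneration; on the % scale 0 is the no-effect control and ±100 the full control effect; nearly all actives have a fitted effect of over 60% in size.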 The gist of the method:
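Human CYP2D6 (5 nM) with 30 uM Luciferin-ME EGE (at Km) in 100 mM KPO4, compound preincubated 10 min, then NADPH regeneration system for 60 min at room temperature. Luciferin read by luminescence; normalized to 1.43 uM quinidine.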

Test [8] deals with Cytochrome P450 2C19 (Homo sapiens) (UniProt P33261). The test can be described thus: qHTS Assay for Inhibitors and Substrates of Cytochrome P450 2C19 (AID 899). Further: on the % scale 0 is the no-effect control and ±100 the full control effect; nearly all actives have a fitted effect of over 60% in size. The essentials:
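Signal comes from luciferase acting on luciferin released by CYP2C19-mediated hydroxylation of Luciferin-H EGE, 10uM (KM). Assay mix: 5nM enzyme, 50mM KPO4; 60 min at 37C with NADPH regeneration. Data normalized against 57uM ketoconazole.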

Test [9] has as its target Cytochrome P450 3A4 (Homo sapiens) (UniProt P08684). The test can be described thus: qHTS Assay for Inhibitors and Substrates of Cytochrome P450 3A4 (AID 884). Further: series mostly up to about 57 µM; on the % scale 0 is the no-effect control and ±100 the full control effect; nearly all actives have a fitted effect of over 50% in size. The gist of the method:
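20 nM human CYP3A4 with 25 uM Luciferin-PPXE (at KM) in 200 mM KPO4, preincubated 10 min with compound; NADPH regeneration started a 60 min RT reaction. Luciferin detected by luminescence, normalized to 57 uM ketoconazole as full inhibition.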

The values below come from PubChem BioAssay (NCATS).

Values without a mark were called inactive. Results filed as inconclusive are left out. Activity calls are given as the source filed them. Unless noted, the call rests on the fitted dose curve; in most records, active means well fitted curve in the direction sought with a large enough effect; inconclusive means small, poorly fitted or top-dose-only effect, or another doubt; inactive means no such curve, though single readings can be large; an effect the other way counts as inactive or inconclusive.

Atrial natriuretic peptide receptor 1 (Homo sapiens), sequence (P16066 whole entry, looked up): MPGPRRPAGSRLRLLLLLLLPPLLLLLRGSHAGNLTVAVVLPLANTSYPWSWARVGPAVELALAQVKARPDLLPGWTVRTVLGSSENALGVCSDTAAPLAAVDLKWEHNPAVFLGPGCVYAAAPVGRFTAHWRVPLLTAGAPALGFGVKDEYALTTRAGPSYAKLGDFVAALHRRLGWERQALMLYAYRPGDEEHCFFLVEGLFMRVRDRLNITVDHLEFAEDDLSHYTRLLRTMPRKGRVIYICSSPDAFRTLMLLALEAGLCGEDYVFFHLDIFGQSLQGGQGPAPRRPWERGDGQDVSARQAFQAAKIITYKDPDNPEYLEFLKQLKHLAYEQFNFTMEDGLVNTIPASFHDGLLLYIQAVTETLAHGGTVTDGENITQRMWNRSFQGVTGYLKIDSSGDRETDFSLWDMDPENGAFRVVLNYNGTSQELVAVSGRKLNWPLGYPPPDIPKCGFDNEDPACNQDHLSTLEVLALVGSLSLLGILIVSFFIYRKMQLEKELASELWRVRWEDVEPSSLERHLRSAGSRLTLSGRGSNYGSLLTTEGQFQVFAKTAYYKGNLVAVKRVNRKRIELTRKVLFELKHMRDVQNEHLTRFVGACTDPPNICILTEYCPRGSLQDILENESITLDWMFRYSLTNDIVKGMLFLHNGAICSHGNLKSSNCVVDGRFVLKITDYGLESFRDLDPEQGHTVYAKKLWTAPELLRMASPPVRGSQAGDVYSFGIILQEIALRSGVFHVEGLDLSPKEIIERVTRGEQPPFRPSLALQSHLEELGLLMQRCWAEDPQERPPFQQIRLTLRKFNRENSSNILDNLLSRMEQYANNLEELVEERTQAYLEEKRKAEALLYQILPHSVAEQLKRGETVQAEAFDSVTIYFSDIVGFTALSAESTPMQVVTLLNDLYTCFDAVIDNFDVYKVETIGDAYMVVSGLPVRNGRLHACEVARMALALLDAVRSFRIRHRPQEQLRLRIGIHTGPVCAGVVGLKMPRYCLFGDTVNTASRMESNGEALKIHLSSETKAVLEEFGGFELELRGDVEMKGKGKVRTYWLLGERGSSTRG
Cytochrome P450 2C19 (Homo sapiens), sequence (P33261 whole entry, looked up): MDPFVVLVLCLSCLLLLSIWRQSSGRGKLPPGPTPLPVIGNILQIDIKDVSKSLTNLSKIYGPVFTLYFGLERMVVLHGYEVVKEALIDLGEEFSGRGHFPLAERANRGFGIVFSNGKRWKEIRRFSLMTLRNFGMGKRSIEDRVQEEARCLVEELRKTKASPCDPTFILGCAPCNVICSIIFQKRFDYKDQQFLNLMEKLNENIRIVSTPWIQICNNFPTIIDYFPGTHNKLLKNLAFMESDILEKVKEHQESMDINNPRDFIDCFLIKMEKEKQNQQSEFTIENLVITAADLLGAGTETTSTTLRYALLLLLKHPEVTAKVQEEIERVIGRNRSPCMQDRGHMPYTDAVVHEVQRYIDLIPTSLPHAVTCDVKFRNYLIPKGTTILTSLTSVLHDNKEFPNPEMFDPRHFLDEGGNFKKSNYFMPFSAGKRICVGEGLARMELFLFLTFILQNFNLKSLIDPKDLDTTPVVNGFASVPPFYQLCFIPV
Cytochrome P450 2D6 (Homo sapiens), sequence (P10635 whole entry, looked up): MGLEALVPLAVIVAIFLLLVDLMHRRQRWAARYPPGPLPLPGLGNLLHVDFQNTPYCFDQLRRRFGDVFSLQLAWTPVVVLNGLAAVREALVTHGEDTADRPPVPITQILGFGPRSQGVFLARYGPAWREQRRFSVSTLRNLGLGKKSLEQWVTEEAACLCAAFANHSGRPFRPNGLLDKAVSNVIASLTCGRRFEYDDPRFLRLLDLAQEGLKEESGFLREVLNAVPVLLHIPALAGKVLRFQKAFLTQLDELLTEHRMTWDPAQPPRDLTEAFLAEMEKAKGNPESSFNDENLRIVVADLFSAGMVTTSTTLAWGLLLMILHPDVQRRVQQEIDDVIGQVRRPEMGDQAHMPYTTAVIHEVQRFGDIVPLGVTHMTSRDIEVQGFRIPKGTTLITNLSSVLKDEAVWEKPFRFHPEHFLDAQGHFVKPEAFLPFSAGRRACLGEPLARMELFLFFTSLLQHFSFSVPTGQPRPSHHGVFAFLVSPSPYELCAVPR
Cytochrome P450 2C9 (Homo sapiens), sequence (P11712 whole entry, looked up): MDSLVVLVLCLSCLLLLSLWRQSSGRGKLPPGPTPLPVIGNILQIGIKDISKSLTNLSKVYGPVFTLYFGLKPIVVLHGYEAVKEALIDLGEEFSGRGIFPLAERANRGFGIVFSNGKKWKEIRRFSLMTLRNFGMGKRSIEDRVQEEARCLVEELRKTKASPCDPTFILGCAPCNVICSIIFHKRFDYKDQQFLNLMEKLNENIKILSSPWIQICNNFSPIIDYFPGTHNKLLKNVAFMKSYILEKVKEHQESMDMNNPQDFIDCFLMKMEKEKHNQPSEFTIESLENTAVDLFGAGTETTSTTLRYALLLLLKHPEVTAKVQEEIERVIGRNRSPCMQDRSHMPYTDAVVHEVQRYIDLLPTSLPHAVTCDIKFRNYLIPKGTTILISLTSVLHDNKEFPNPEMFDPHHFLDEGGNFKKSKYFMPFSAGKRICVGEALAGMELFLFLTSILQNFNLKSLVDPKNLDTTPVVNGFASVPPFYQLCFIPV
Cytochrome P450 3A4 (Homo sapiens), sequence (P08684 whole entry, looked up): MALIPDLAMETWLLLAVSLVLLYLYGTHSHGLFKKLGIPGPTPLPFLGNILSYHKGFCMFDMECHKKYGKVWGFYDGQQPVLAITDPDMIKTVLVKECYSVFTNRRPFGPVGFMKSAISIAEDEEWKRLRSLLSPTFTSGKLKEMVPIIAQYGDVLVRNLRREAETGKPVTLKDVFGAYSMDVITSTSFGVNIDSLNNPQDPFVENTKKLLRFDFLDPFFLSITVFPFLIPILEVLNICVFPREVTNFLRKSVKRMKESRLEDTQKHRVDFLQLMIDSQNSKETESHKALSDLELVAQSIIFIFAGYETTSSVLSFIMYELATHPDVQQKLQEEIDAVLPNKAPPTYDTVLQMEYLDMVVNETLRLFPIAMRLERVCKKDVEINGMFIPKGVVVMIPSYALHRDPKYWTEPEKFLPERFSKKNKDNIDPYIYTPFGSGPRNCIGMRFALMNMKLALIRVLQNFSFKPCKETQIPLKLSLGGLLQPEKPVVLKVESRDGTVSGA

Turning to `O=C1CCCC2=C1[C@H]1O[C@](CCCCN3C(=O)c4ccccc4C3=O)(Cc3c1ccc1ccccc31)O2`, the Potency in test [1] was 1690 nM (active). The Potency result in [2] and in test [3] was “inactive” in each case.

On to `CCN1C(=NCc2cc(OC)c(OC)c(OC)c2)NC(c2cccc(C(F)(F)F)c2)C(C(=O)OC)=C1C` (configuration not stated), for which the Potency in test [1] was 1900 nM (active). The Potency result in test [2] and in [3] was “inactive” each time.

As for `CCN1C(=NCc2ccc(OC)cc2)NC(c2ccccc2)C(C(=O)OC)=C1C` (configuration not stated), the Potency result in test [1], in test [4], in test [2] and in test [3] was “inactive” in each case.

With `COc1cc2c(cc1OC)[C@@H]1O[C@](c3ccsc3)(C2)Oc2cc(C)n(Cc3ccccc3)c(=O)c21`, the Potency in test [1] is 1510 nM (active); in test [3], 531 nM (active). For the same compound, in test [2], the Potency result was “inactive”.

With `CC(C)=CCC1(CC=C(C)C)C(=O)C(C(=O)c2ccccc2)=C2OC(C)(C)CCC2(CC=C(C)C)C1=O` (configuration not stated), the activity change, negative = inhibition was -24.2% [at 11.4 µM] in test [5] and 20.1% [at 11.4 µM] in test [7]. The activity change, positive = activation in test [6] is -69.3% [at 11.4 µM]. Also, the activity, negative = inhibition in test [8] was -5.29% [at 11.4 µM].

As to `COc1cccc([C@H]2NC(=O)C[C@@H]3C[C@@H](C)[C@@H](c4cccc(OC)c4)N3C(=O)C=CC[C@@H]2C)c1`, the Potency entry in [2] and in test [3] was “inactive” in each case.

On to `CCCC[C@]12Cc3cc(C#N)ccc3[C@H](O1)c1c(cc(-c3ccccc3)oc1=O)O2`, for which the Potency result in [2] and in [3] was “inactive” each time.

`C=CC[C@](C)(O)c1ccccc1`: the Potency result in test [2] and in [3] was “inactive” in each case.

With `CC(C)(C)OC(=O)C1=NOC2(C=CC(=O)C=C2)C1`, the activity change, negative = inhibition in test [5] is -5.68% [at 11.4 µM]; in [9], -24.2% [at 11.4 µM]; in [7], -10.1% [at 11.4 µM]. Moreover, the activity, negative = inhibition in [8] was 0.0773% [at 11.4 µM]. Also, the Potency result in test [4] is “inactive”. The Potency in test [3] was 376 nM (active).

`COC(=O)N[C@H](C(C(=O)OC)=C(C)NCc1ccccc1)c1ccccc1`: the Potency entry in [2] and in test [3] was “inactive” in each case.

Take `CCCNC(=O)OC[C@H]1O[C@H](CCON=Cc2ccc(C(=O)N3[C@H](C(=O)OC)CC[C@H](C)[C@@H]3c3ccc(C)cc3)cc2)C=C[C@H]1Oc1ccc(OC)cc1`: the Potency entry in test [2] and in test [3] was “inactive” each time.

Regarding `COC(=O)N1C2CC(=O)O[C@H]3c4cc5c(cc4[C@]1(C)[C@@]3(Br)c1ccccc12)OCO5`, in [2], the Potency is 1510 nM (active). Further, the Potency entry in [3] was “inactive”.

Regarding `C[C@]12C[C@@](C)(C=C1C=Cc1ccccc1)C(=O)C[C@H]2c1ccccc1`, the Potency entry in test [2] and in [3] was “inactive” throughout.

`C[C@@H]1C=CCC(=O)N[C@@H](c2ccc3ccccc3c2)[C@H](C)C=CCC(=O)N[C@@H]1c1ccc2ccccc2c1`: the Potency entry in test [2] and in [3] was “inactive” in each case.

Regarding `COc1ccc([C@]23Cc4ccccc4[C@H](O2)c2c(cc(C)n(Cc4ccccc4)c2=O)O3)cc1`, the Potency entry in test [2] and in [3] was “inactive” each time.

Regarding `C[C@H]1CC[C@H]2C(=O)N(Cc3ccccc3)C[C@@H](O)CN2[C@H]1c1ccc(Br)cc1`, the Potency entry in test [2] and in [3] was “inactive” each time.

Take `C[C@H]1Cc2c(COc3ccccc3)nc3c(c2CO1)CN(C(=O)c1cc(I)ccc1F)CC3`: the Potency result in test [2] and in test [3] was “inactive” throughout.

For `C[C@@H]1[C@H](c2ccccc2)c2cc3ccccc3nc2C(=O)C[C@@H]1C(=O)N1CCCC1`, the Potency entry in test [2] and in test [3] was “inactive” in each case.

For `CCN1C(=NCCc2ccccn2)NC(c2cccs2)C(C(=O)OC)=C1C` (configuration not stated), the Potency result in test [2] and in test [3] was “inactive” each time.

For `COc1ccc([C@]23Cc4ccccc4[C@H](O2)C2=C(CC(C)(C)CC2=O)O3)cc1`, the Potency result in test [2] and in [3] was “inactive” each time.

Consider `Cc1ccc(C=CC2=C[C@]3(C)C[C@]2(C)[C@H](c2ccc(C)cc2)CC3=O)cc1`, for which the Potency result in test [2] and in test [3] was “inactive” each time.

With `O=C(N[C@H](c1ccccc1)C1CCCC=C1c1ccccc1)C(F)(F)F` (some centres not stated), the Potency entry in test [2] and in test [3] was “inactive” each time.

On to `Cc1cc2c(c(=O)n1Cc1ccccc1)[C@H]1O[C@](c3ccsc3)(Cc3ccccc31)O2`, for which the Potency result in [2] and in test [3] was “inactive” throughout.

Turning to `COC(=O)C1=C(C(=O)OC)[C@@H]2N(Cc3ccccc3)c3ccccc3[C@@]23C[C@@H](CO)N=C3N1`, the Potency entry in test [2] and in test [3] was “inactive” each time.

`CC=CC1=Cc2ccccc2C(C(C(=O)OC)C(=O)OC)N1C(=O)OC` (configuration not stated): the Potency entry in test [2] and in test [3] was “inactive” in each case.

For the compound `COC(=O)[C@@H]1CC[C@H](C)[C@@H](c2ccc(C)cc2)N1C(=O)c1ccc(C=NO[C@H](C)CN2CCCc3nc(C)c(C)cc32)cc1`, the Potency in [2] was 1510 nM (active). Further, the Potency entry in [3] is “inactive”.

Regarding `COc1cc2c(cc1OC)[C@@H]1O[C@](c3ccsc3)(C2)OC2=C1C(=O)CC(C)(C)C2`, the Potency result in [2] and in [3] was “inactive” each time.

In the case of `CC1=C[C@@H](COCc2ccccc2)O[C@@]2(C1)C(=O)N(Cc1ccccc1C(F)(F)F)c1ccccc12`, the Potency entry in test [2] and in [3] was “inactive” throughout.

Regarding `COC1=CC2C(=O)C([C@@H]3c4ccccc4C[C@]23C)C1(O)c1cccc(OC)c1` (some centres not stated), the Potency result in test [2] and in test [3] was “inactive” each time.

`O=C1N(Cc2ccccc2C(F)(F)F)c2ccccc2[C@@]12O[C@H](COc1ccccc1)CC1=C2CCC1`: the Potency result in [2] and in [3] was “inactive” throughout.

For the compound `COc1cc2c(c(OC)c1OC)CC(c1ccccc1)=C(c1ccccc1)CC2NC(=O)C(F)(F)F` (configuration not stated), the Potency result in test [2] and in test [3] was “inactive” in each case.

`CCC=CC[C@@]1(C(=O)OC)C=C[C@@H](C)[C@H](c2ccccc2Br)N1C(=O)C(F)(F)F`: the Potency result in test [2] and in test [3] was “inactive” in each case.

Take `COC(=O)CC=C[C@@H](C)[C@H](NC(=O)OCC(Cl)(Cl)Cl)c1ccc(-c2ccccc2)cc1`: the Potency entry in [2] and in test [3] was “inactive” each time.

`COC(=O)C1=C(C)N(Cc2ccccc2)C(=NCc2ccc3c(c2)OCO3)NC1CCc1ccccc1` (configuration not stated): the Potency result in [2] and in [3] was “inactive” each time.

As to `CCOC(=O)CN1C(=O)[C@@]2(CC(C)=CC[C@@H](COc3ccccc3)O2)c2ccccc21`, the Potency result in test [2] and in test [3] was “inactive” throughout.

With `CCCCn1c(C)cc2c(c1=O)[C@H]1O[C@](CCCC)(Cc3cc(C#N)ccc31)O2`, the Potency entry in test [2] and in test [3] was “inactive” in each case.

`C=CC[C@@]1(c2ccccc2)Oc2ccccc2-c2nc3ccccc3nc21`: the Potency result in test [2] and in [3] was “inactive” in each case.

Take `C[C@@H]1C(c2ccccc2)=CC(=O)c2nc3ccccc3cc2[C@@H]1C(=O)N1CCCC1`: the Potency entry in [2] and in [3] was “inactive” in each case.
